According to PubChem BioAssay (EPA / NIEHS):
Inconclusive results are not listed. The source made the active and inactive calls. Rule for the calls, unless noted: active = hit-call score of the fitted dose curve at least 0.9, where 1 is the maximum; inconclusive = response in the unintended direction; inactive = score below 0.9.

What was measured:
[1] = ATG_TAL_CIS: Attagene CIS-FACTORIAL HepG2 Assay for human TAL Basal Promoter (AID 2282966; active = hit-call score of the fitted dose curve at least 0.9, where 1 is the maximum; inactive = score below 0.9;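 note: background control endpoint measuring basal TAL promoter reporter mRNA not a specific factor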); conditions: HepG2 Attagene cis-factorial TAL promoter reporter; actives raise or lower the signal
Summary of the method: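 HepG2 cells were transiently transfected with promoter-driven multiplexed reporter units and dosed for 24 h. Reporter mRNA was measured by RT-PCR with capillary electrophoresis fluorescence; bidirectional fits used DMSO as baseline, serving as a background control.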

[2] = ATG_TGFb_CIS: Attagene CIS-FACTORIAL HepG2 Assay for human Transforming Growth Factor (TGF) (AID 2282967; active = hit-call score of the fitted dose curve at least 0.9, where 1 is the maximum; inactive = score below 0.9); conditions: HepG2 Attagene CIS TGFb reporter, mRNA transcription; actives raise or lower the signal
Summary of the method: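 Transient MRTU transfection of HepG2 (FuGene 6). Dose 24 h. TriZol RNA, oligo(dT) RT, PCR, 6-FAM primer extension, HpaI cut, CE. Bidirectional fit, DMSO = baseline.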

[3] = ATG_VDRE_CIS: Attagene CIS-FACTORIAL HepG2 Assay for human Vitamin D Receptor Element (VDRE) (AID 2282968; active = hit-call score of the fitted dose curve at least 0.9, where 1 is the maximum; inactive = score below 0.9); conditions: HepG2 VDRE cis-reporter transcription, actives raise or lower the signal
Summary of the method: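 Transiently transfected HepG2 cells carrying cis-regulated reporter transcription units were exposed for 24 h. Reporter mRNA was measured by RT-PCR with fluorescent labelling and capillary electrophoresis, and fitted in both directions against DMSO.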

[4] = target: Nuclear receptor subfamily 1 group I member 3 (Homo sapiens) (UniProt Q14994); test: ATG_CAR_TRANS: Attagene TRANS-FACTORIAL HepG2 Assay for human Constitutive Androstane Receptor (CAR) (AID 2282969); conditions: HepG2 Attagene TRANS-FACTORIAL CAR reporter;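 note: activators raise reporter mRNA above DMSO so AC50 marks induction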
Summary of the method: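 HepG2 cells transiently transfected with GAL4-UAS reporter units; TRANS format reads activity of exogenous chimeric NR-Gal4 protein. After 24 h dosing, reporter mRNA quantified by RT-PCR, 6-FAM labelling and capillary electrophoresis; gain of signal fitted against DMSO.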

[5] = target: X-box-binding protein 1 (Homo sapiens) (UniProt P17861); test: ATG_Xbp1_CIS: Attagene CIS-FACTORIAL HepG2 Assay for human X-box Binding Protein 1 (XBP1) (AID 2282972; active = hit-call score of the fitted dose curve at least 0.9, where 1 is the maximum; inactive = score below 0.9); conditions: HepG2 XBP1 cis-element reporter, Attagene multiplex; actives raise or lower the signal
Summary of the method: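 HepG2 cells transiently transfected with multiple cis-element reporter units report endogenous TF activity; 24 h exposure, then reporter mRNA measured by RT-PCR, 6-FAM labelling, HpaI digestion and capillary electrophoresis. Bidirectional fitting versus DMSO.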

[6] = ATG_Hpa5_TRANS: Attagene TRANS-FACTORIAL HepG2 Assay for human GAL4-Hpa5 Hepatocyte Transcription Factor Basal Promoter (AID 2282975); conditions: HepG2 Attagene GAL4-Hpa5 transcription reporter;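 note: hits are increases in reporter mRNA over DMSO baseline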
Summary of the method: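 Basal-promoter GAL4 background control within the HepG2 trans-factorial panel of transiently transfected reporter units. Reporter mRNA is measured 24 h after dosing by RT-PCR and capillary electrophoresis, fitted for gain of signal versus DMSO.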

[7] = target: Glucocorticoid receptor (Homo sapiens) (UniProt P04150); test: ATG_GR_TRANS: Attagene TRANS-FACTORIAL HepG2 Assay for human Glucocorticoid Receptor (GR) (AID 2282978); conditions: HepG2 Attagene TRANS GR reporter, mRNA transcription;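 note: activators score as hits since higher reporter transcript over DMSO is fitted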
Summary of the method: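 After 24 h incubation with test chemical, transfected HepG2 cells were lysed for RNA; reporter cDNA was amplified, FAM-labelled, HpaI-digested and sized on a capillary analyser. Signal gain relative to DMSO was scored.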

[8] = target: Oxysterols receptor LXR-alpha (Homo sapiens) (UniProt Q13133); test: ATG_LXRa_TRANS: Attagene TRANS-FACTORIAL HepG2 Assay for human Liver X Receptor alpha (LXRa) (AID 2282980); conditions: HepG2 Attagene TRANS reporter, LXRa transactivation
Summary of the method: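 HepG2 cells were transiently transfected with multiplexed reporter units driven by chimeric LXRa–GAL4 fusion proteins, then dosed for 24 h. Reporter mRNA was quantified by RT-PCR, fluorescent labelling and capillary electrophoresis; gain of signal fitted against DMSO baseline.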

[9] = ATG_M_06_TRANS: Attagene TRANS-FACTORIAL HepG2 Assay for M06 Transcription Factor (Internal Marker) (AID 2282983); conditions: HepG2 Attagene TRANS M06 internal marker reporter;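 note: reporter transcript level by RT-PCR then capillary electrophoresis fluorescence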
Summary of the method: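 HepG2 cells transiently transfected with multiplexed GAL4-UAS reporter transcription units; after 24 h compound exposure, reporter mRNA measured by RT-PCR, FAM-labelled primer extension, HpaI digestion and capillary electrophoresis. Gain-of-signal fitted versus DMSO baseline; background control readout.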

[10] = target: Transcriptional activator Myb (Homo sapiens) (UniProt P10242); test: ATG_Myb_CIS: Attagene CIS-FACTORIAL HepG2 Assay for human Myeloblastosis (Myb) Proto-Oncogene Transcription Factor (AID 2282986; active = hit-call score of the fitted dose curve at least 0.9, where 1 is the maximum; inactive = score below 0.9); conditions: HepG2 Attagene CIS-FACTORIAL Myb reporter transcription; actives raise or lower the signal
Summary of the method: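 After 24 h of compound dosing, total RNA from transfected HepG2 cells is reverse-transcribed and the reporter sequences amplified, labeled and separated by capillary electrophoresis. Values come from bidirectional fitting against DMSO.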

[11] = target: Estrogen receptor (Homo sapiens) (UniProt P03372); test: ATG_ERa_TRANS: Attagene TRANS-FACTORIAL HepG2 Assay for human Estrogen Receptor alpha (ERa) (AID 2282970); conditions: HepG2 Attagene TRANS ERa GAL4 reporter, mRNA
Summary of the method: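 HepG2 cells transiently transfected with multiplexed GAL4-UAS reporter units; ERa activity read via exogenous chimeric NR-Gal4 protein. After 24 hour compound exposure, reporter mRNA measured by RT-PCR with 6-FAM labelling and capillary electrophoresis; gain-of-signal fitted relative to DMSO.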

[12] = target: Bile acid receptor (Homo sapiens) (UniProt Q96RI1); test: ATG_FXR_TRANS: Attagene TRANS-FACTORIAL HepG2 Assay for Farnesoid X Receptor (FXR) (AID 2282979); conditions: HepG2 Attagene TRANS FXR-GAL4 reporter transcription;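 note: hits raise reporter mRNA above DMSO so AC50 marks FXR activation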
Summary of the method: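 HepG2 cells transiently transfected with reporter constructs in which a chimeric FXR-GAL4 protein drives a GAL4-UAS reporter; 24 h compound exposure. Reporter mRNA measured by RT-PCR, FAM labelling, HpaI digestion and capillary electrophoresis; gain-of-signal versus DMSO.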

[13] = ATG_M_32_TRANS: Attagene TRANS-FACTORIAL HepG2 Assay for M32 Transcription Factor (Internal Marker) (AID 2282984); conditions: HepG2 Attagene TRANS M32 internal marker reporter
Summary of the method: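 HepG2 cells transiently transfected with GAL4-UAS reporter units, dosed for 24 hours. Reporter mRNA quantified by RT-PCR, 6-FAM labelling, HpaI digestion and capillary electrophoresis; internal-marker signal fitted upward relative to DMSO.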

[14] = target: Nuclear receptor subfamily 4 group A member 2 (Homo sapiens) (UniProt P43354); test: ATG_NURR1_TRANS: Attagene TRANS-FACTORIAL HepG2 Assay for human Nuclear Receptor Related Protein 1 (NURR1) (AID 2282985); conditions: HepG2 Attagene TRANS reporter, mRNA readout
Summary of the method: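 HepG2 cells transiently transfected with NURR1-Gal4 chimera and GAL4-UAS reporter units; after 24 hr compound exposure, reporter mRNA quantified by RT-PCR and capillary electrophoresis; gain of signal fitted against DMSO.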

[15] = ATG_M_19_TRANS: Attagene TRANS-FACTORIAL HepG2 Assay for M19 Transcription Factor (Internal Marker) (AID 2282974); conditions: HepG2 Attagene TRANS-FACTORIAL M19 internal marker reporter
Summary of the method: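 Transfected HepG2 (GAL4-UAS MRTUs), 24 h compound, TriZol RNA, DNase-treated RT, reporter PCR, FAM label, HpaI digest, CE fluorescence; gain vs DMSO.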

[16] = ATG_GAL4_TRANS: Attagene TRANS-FACTORIAL HepG2 Assay for GAL4 (Internal Marker) (AID 2282976); conditions: HepG2 Attagene TRANS GAL4 internal marker reporter
Summary of the method: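 HepG2 cells transiently transfected with multiplexed GAL4-UAS reporter constructs were dosed for 24 h. Reporter mRNA was measured by RT-PCR, 6-FAM primer extension, HpaI digestion and capillary electrophoresis, and gain of signal was fitted relative to DMSO.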

[17] = target: Estrogen-related receptor gamma (Homo sapiens) (UniProt P62508); test: ATG_ERRg_TRANS: Attagene TRANS-FACTORIAL HepG2 Assay for human Estrogen-Related Receptor gamma (ERRg) (AID 2282977); conditions: HepG2 Attagene TRANS reporter, ERRg transactivation;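 note: hits increase reporter signal over DMSO so potencies reflect activators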
Summary of the method: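 HepG2 cells transiently transfected with multiplexed GAL4-UAS reporter units driven by chimeric NR-Gal4 proteins; 24 h exposure. Reporter mRNA quantified by RT-PCR, fluorescent labelling, HpaI digestion and capillary electrophoresis; gain of signal vs DMSO.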

[18] = target: Steroid hormone receptor ERR1 (Homo sapiens) (UniProt P11474); test: ATG_ERRa_TRANS: Attagene TRANS-FACTORIAL HepG2 Assay for human Estrogen-Related Receptor alpha (ERRa) (AID 2282971); conditions: HepG2 Attagene TRANS reporter, ERRa transactivation
Summary of the method: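 HepG2 cells transiently transfected with multiplexed GAL4-UAS reporter units reading chimeric ERRa-Gal4 activity; 24 h compound exposure. Reporter mRNA measured by RT-PCR, 6-FAM labelling, HpaI digest and capillary electrophoresis; gain of signal fitted versus DMSO baseline.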

Chain of Transcriptional activator Myb (Homo sapiens) (P10242 whole entry, looked up): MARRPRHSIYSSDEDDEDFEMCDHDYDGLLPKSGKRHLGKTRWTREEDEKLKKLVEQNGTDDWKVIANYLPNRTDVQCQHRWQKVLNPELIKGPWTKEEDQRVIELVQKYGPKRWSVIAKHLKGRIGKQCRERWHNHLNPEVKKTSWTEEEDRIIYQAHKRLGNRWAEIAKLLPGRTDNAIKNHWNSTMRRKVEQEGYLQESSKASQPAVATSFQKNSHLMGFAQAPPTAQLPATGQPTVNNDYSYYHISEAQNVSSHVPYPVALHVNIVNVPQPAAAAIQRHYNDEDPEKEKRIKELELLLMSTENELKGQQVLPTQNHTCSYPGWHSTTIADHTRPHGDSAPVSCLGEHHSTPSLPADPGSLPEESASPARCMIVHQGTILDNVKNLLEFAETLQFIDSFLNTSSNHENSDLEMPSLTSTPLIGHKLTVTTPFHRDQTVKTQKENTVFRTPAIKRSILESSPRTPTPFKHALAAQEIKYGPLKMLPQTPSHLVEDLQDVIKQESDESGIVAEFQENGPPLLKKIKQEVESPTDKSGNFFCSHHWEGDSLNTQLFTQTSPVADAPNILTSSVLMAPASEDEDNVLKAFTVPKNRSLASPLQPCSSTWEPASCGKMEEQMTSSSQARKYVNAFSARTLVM
Chain of Bile acid receptor (Homo sapiens) (Q96RI1 whole entry, looked up, the tested form may be a part): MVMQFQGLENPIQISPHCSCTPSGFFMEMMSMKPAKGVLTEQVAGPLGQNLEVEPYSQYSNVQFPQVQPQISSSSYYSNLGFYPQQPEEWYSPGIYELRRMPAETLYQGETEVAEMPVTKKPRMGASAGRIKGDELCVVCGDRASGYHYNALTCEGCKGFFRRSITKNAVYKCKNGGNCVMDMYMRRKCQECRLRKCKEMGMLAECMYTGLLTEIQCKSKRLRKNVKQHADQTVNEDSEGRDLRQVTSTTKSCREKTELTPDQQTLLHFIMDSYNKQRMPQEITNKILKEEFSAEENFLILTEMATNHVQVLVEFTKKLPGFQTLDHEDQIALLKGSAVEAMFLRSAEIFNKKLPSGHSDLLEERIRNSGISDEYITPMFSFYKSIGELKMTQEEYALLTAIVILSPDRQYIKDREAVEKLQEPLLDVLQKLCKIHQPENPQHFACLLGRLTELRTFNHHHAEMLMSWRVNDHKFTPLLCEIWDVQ
Chain of X-box-binding protein 1 (Homo sapiens) (P17861 whole entry, looked up): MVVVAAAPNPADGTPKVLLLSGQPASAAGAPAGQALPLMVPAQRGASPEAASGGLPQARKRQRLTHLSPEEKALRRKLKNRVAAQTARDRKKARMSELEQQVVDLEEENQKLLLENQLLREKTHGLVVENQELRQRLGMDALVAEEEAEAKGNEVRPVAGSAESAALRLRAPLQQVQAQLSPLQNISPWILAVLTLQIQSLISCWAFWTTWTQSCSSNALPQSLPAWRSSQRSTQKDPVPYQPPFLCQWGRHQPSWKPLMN
Chain of Glucocorticoid receptor (Homo sapiens) (P04150 whole entry, looked up): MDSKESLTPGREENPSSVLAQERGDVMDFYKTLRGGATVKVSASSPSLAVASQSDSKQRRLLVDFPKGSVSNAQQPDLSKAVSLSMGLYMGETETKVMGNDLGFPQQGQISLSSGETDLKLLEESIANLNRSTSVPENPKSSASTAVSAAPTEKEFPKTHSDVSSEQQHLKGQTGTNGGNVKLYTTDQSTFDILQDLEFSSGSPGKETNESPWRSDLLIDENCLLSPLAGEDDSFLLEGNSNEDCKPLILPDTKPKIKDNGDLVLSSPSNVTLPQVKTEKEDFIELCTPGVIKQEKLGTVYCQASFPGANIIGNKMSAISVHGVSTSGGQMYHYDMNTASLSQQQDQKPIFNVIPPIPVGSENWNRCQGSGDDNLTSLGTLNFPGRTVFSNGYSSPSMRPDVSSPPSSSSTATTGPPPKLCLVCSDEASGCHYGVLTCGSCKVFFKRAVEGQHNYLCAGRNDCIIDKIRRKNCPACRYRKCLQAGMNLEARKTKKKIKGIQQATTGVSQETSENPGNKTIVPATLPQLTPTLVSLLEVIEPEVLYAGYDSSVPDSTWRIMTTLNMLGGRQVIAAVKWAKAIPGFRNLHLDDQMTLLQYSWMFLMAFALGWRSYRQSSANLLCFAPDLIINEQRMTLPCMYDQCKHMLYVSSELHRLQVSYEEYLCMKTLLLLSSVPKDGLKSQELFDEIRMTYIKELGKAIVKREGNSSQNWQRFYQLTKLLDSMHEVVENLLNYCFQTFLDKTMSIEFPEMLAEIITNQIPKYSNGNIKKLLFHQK
Chain of Nuclear receptor subfamily 1 group I member 3 (Homo sapiens) (Q14994 whole entry, looked up, the tested form may be a part): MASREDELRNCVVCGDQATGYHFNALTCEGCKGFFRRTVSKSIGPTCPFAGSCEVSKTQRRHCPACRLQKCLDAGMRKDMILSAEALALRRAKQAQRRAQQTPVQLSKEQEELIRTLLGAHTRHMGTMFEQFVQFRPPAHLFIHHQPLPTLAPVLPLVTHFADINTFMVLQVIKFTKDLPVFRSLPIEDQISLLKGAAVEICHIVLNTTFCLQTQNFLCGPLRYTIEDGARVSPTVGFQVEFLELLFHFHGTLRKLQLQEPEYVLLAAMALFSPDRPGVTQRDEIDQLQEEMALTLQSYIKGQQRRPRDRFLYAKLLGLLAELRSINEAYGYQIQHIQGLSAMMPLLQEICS
Chain of Nuclear receptor subfamily 4 group A member 2 (Homo sapiens) (P43354 whole entry, looked up, the tested form may be a part): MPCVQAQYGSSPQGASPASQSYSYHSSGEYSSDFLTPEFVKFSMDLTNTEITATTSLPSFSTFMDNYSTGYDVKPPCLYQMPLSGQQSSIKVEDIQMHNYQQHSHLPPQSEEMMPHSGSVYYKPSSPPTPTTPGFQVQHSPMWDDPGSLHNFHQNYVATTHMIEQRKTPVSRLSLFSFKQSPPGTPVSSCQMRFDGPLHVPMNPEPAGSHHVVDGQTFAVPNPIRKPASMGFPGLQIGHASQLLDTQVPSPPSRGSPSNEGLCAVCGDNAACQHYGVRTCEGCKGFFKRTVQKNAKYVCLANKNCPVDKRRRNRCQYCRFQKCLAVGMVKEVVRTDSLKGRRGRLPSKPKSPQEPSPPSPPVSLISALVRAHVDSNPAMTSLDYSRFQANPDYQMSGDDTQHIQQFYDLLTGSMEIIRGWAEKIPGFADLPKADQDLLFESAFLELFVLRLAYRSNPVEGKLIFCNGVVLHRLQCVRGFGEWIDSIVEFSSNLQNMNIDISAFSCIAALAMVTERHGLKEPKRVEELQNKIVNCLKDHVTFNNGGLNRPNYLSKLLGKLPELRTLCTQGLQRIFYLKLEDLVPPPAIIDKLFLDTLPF
Chain of Estrogen-related receptor gamma (Homo sapiens) (P62508 whole entry, looked up, the tested form may be a part): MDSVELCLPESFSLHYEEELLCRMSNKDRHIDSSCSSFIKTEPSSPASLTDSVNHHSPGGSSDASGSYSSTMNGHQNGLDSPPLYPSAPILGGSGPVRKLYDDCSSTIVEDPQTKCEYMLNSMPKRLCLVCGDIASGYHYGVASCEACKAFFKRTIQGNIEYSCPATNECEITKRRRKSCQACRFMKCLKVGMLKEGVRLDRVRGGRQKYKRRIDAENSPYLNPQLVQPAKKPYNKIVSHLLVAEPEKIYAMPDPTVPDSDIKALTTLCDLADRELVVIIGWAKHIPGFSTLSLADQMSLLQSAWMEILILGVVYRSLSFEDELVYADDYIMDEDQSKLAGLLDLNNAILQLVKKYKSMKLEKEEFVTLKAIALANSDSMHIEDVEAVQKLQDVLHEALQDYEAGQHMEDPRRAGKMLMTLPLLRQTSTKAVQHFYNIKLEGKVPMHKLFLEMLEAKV
Chain of Oxysterols receptor LXR-alpha (Homo sapiens) (Q13133 whole entry, looked up, the tested form may be a part): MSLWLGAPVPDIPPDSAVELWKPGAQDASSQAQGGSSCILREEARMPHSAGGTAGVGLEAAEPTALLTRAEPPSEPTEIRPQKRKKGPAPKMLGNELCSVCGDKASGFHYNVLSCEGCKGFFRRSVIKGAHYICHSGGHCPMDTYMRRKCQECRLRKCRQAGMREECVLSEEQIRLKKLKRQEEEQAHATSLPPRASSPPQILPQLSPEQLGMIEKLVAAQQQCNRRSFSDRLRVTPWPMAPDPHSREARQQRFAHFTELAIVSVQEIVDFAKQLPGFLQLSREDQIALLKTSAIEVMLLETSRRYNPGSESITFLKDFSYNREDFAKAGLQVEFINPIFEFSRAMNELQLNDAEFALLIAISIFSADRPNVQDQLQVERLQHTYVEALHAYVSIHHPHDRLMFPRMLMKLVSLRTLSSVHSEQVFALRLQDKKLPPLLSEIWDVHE
Chain of Steroid hormone receptor ERR1 (Homo sapiens) (P11474 whole entry, looked up, the tested form may be a part): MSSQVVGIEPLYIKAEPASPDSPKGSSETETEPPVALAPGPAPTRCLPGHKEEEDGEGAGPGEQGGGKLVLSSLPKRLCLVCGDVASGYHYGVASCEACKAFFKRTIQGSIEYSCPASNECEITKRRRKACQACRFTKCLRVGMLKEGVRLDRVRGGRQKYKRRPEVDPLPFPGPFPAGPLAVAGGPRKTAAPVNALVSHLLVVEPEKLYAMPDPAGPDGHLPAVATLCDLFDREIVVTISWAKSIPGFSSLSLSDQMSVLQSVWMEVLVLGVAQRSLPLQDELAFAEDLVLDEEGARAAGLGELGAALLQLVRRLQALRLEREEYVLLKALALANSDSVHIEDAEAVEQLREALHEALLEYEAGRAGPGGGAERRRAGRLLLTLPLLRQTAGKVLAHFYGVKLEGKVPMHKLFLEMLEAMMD

CCc1cnc(C2=NC(C)(C(C)C)C(=O)N2)c(C(=O)O)c1 (configuration not stated)
outcome [1]: inactive
outcome [2]: inactive
outcome [3]: inactive
outcome [4]: inactive
outcome [5]: inactive
outcome [6]: inactive
outcome [7]: inactive
outcome [8]: inactive
outcome [9]: inactive
outcome [10]: inactive

Cc1cc(C2CC2)nc(Nc2ccccc2)n1
outcome [1]: inactive
AC50 [2]: 50 µM (active)
AC50 [3]: 28.6 µM (active)
outcome [4]: inactive
outcome [11]: inactive
AC50 [5]: 31.6 µM (active)
outcome [12]: inactive
outcome [8]: inactive
outcome [9]: inactive
outcome [13]: inactive
outcome [14]: inactive
AC50 [10]: 79.1 µM (active)

CCOP(=O)(NC(C)C)Oc1ccc(SC)c(C)c1 (configuration not stated)
outcome [1]: inactive
outcome [2]: inactive
AC50 [3]: 8.8 µM (active)
outcome [4]: inactive
outcome [5]: inactive
outcome [15]: inactive
outcome [6]: inactive
outcome [16]: inactive
outcome [7]: inactive
outcome [12]: inactive
outcome [8]: inactive
outcome [9]: inactive
outcome [13]: inactive
outcome [10]: inactive

Cc1ccn2nc(S(=O)(=O)Nc3c(F)cccc3F)nc2n1
outcome [1]: inactive
outcome [2]: inactive
outcome [3]: inactive
outcome [4]: inactive
outcome [5]: inactive
outcome [17]: inactive
outcome [12]: inactive
outcome [9]: inactive
outcome [13]: inactive
outcome [10]: inactive

COP(=O)(NC(C)=O)SC (configuration not stated)
outcome [1]: inactive
outcome [2]: inactive
outcome [3]: inactive
outcome [4]: inactive
outcome [5]: inactive
outcome [6]: inactive
outcome [7]: inactive
outcome [8]: inactive
outcome [9]: inactive
outcome [10]: inactive

C#CCC1=C(C)C(OC(=O)C2C(C=C(C)C)C2(C)C)CC1=O (configuration not stated)
AC50 [1]: 88.4 µM (active)
outcome [2]: inactive
AC50 [3]: 7.01 µM (active)
outcome [4]: inactive
AC50 [5]: 84.6 µM (active)
outcome [6]: inactive
outcome [17]: inactive
outcome [12]: inactive
outcome [9]: inactive
outcome [13]: inactive
outcome [14]: inactive
AC50 [10]: 93.4 µM (active)

N#CSCSC#N
outcome [1]: inactive
outcome [2]: inactive
outcome [3]: inactive
outcome [4]: inactive
outcome [18]: inactive
outcome [5]: inactive
outcome [6]: inactive
outcome [17]: inactive
outcome [7]: inactive
outcome [8]: inactive
outcome [9]: inactive
outcome [13]: inactive
outcome [14]: inactive
outcome [10]: inactive

CC1(C(=O)Nc2ccc(O)c(Cl)c2Cl)CCCCC1
outcome [1]: inactive
outcome [2]: inactive
AC50 [3]: 10.8 µM (active)
outcome [4]: inactive
outcome [5]: inactive
outcome [17]: inactive
AC50 [8]: 50 µM (active)
outcome [9]: inactive
outcome [14]: inactive
outcome [10]: inactive
